Drawing on PubChem BioAssay AID588492 (Sanford-Burnham Center for Chemical Genomics, 2011), this text covers protection from H2O2 cell death for 93 compounds.

Molecules are shown by their SMILES. Among all 360,000 compounds or so, about 2,300 (0.64%) were called active. What follows is part of a selection rich in actives, with near analogues and random picks from the rest. Unmarked numbers belong to inactive results.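 How the source made its calls: active means compounds giving at least 50% protection of heart cells from peroxide-induced death in the single-dose screen, raw or plate-pattern-corrected value; inactive means the rest.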

The nature of the experiment: H9c2 cardiomyocyte survival under peroxide injury – uHTS, H9c2 cells, ATPLite luminescence, primary screen (AID 588492).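 Further: 0% = DMSO wells with peroxide and 100% = DMSO wells without peroxide.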 Particulars: H9c2 cardiomyocytes, 2 h, at 20 µM, hits give high values. For orientation: ATP-based viability assays read luminescence as a measure of living cells.
For the compound `COc1ccc(CC(N)c2csc(NC(=O)Cc3ccccc3)n2)cc1` (stereo not drawn), the protection from H2O2 cell death was 10.4%. Under `CCNC(=O)c1sccc1-n1cccc1` stands 5%. The same measure for `Cc1ccc2nc(-c3ccc(NC(=O)c4cccnc4)cc3)oc2c1`: 48.1%; for `N#Cc1ccsc1NC(=O)CN1CCN(S(=O)(=O)c2cc(Cl)ccc2Cl)CC1`: 8.3%.

Take `Cc1ccc2nc3c(cc(C(=O)NCCc4ccccc4)c(=N)n3CC3CCCO3)c(=O)n2c1` (stereo not drawn): the protection from H2O2 cell death was 5.6%. Under `COC(=O)c1ccc(C(NC(=O)OCc2ccccc2)/C(F)=C/[C@@H](C)C(=O)O)cc1` (stereo partly drawn) stands 1.8%; under `COC(=O)c1ccc(CSc2ccc3nnc(-c4ccccc4)n3n2)o1`, 80.8% (active); under `Cc1ccc(NC(=O)C(C)OC(=O)Cc2c[nH]c3ccccc23)cc1S(=O)(=O)N1CCOCC1` (stereo not drawn), -2.5%. Under `NC(=O)c1ccccc1N=Cc1ccc2ccccc2c1` stands 0.6%; under `Cc1nn(-c2ccccc2)c(C)c1/C=N/NC(=O)CSc1nc2ccccc2c(=O)n1-c1ccccc1`, 22.5%.

Turning to `CC(=O)c1cccc(-c2cnc3c(NC=O)cc(-c4ccccc4Oc4ccccc4)cn23)c1`, the protection from H2O2 cell death is -13.2%. With `COC(=O)c1ccc(CSc2nnc(N)s2)o1`, the protection from H2O2 cell death was -10.8%. The same measure for `COc1ccccc1OCCn1c(SCC(N)=O)nc2ccccc21`: 3.9%. `O=C(COc1ccccc1)Nc1nonc1NC(=O)COc1ccccc1`: the protection from H2O2 cell death was -3.9%.

With `CN(C)S(=O)(=O)c1ccc(NC(=O)COC(=O)Cn2[nH]c(=O)c3ccccc3c2=O)cc1`, the protection from H2O2 cell death is 72.5% (active). Under `COc1cccc2sc(NNC(=O)c3nc4ccccc4s3)nc12` stands 53.7% (active); under `CCCn1c(SCC(=O)Nc2ccc(C)c(S(=O)(=O)N3CCOCC3)c2)n[nH]c1=O`, 6.6%. Under `CC1(C(=O)NS(=O)(=O)Cc2cccc(Cl)c2)CCN1C(=O)Cc1ccccc1` (stereo not drawn) stands -2.8%; under `Cc1ccc(N/C(N)=N/c2nc(C(F)(F)F)cc(C(F)(F)F)n2)cc1`, -14.8%. Under `CN1CCN(c2ccc(CNS(=O)(=O)c3cccc(F)c3)cc2)CC1` stands 7.1%; under `O=C(COC(=O)c1cccc(Cl)c1)NC1CCCCCCC1`, -3.2%.

Regarding `COC(=O)NNC(=O)C1CCC(C)CC1` (stereo not drawn), the protection from H2O2 cell death is -10%. As to `COc1ccc(NC(=O)CCS(=O)(=O)c2cc3c(cc2Cl)NC(=O)CO3)cc1OC`, the protection from H2O2 cell death is 7.8%. The same measure for `CCc1nc2ccc(C(=O)NC3CCN(Cc4ccccc4)CC3)cn2c1N(C)CCN1CCOCC1`: 7%; for `CC1(C)OC(=O)C2=C(CC(c3ccccc3)OC2CCc2ccccc2)O1` (stereo not drawn): -19.2%. Under `Cn1c2c(c(=O)n(C)c1=O)C1c3ccccc3OCC1C(C)(C)O2` (stereo not drawn) stands 11%; under `O=C(Cc1ccccc1)N/N=C/c1ccc(Cl)cc1Cl`, -15.4%.

With `CC(C)(C)OC(=O)C[C@H]1C/C=C\C[C@@H](CC(=O)N[C@H](CO)Cc2ccccc2)C(=O)NC[C@@H](c2ccccc2)OC1=O`, the protection from H2O2 cell death is 10.5%. Under `COc1ccc(CSc2nnnn2-c2ccc(O)cc2)cc1F` stands -8.7%; under `O=c1[nH]nc(Cc2ccccn2)c2ccccc12`, 84.4% (active); under `CCOc1cc(N2CCOCC2)c(OCC)cc1NC(=O)COC(=O)[C@H](Cc1c[nH]c2ccccc12)NC(C)=O`, 10.2%. Under `O=[N+]([O-])c1cc(Cl)cc(/C=N/NC(=S)Nc2cc(S(=O)(=O)N3CCOCC3)ccc2Cl)c1O` stands -20.3%; under `COc1cc(OC)nc(N/N=C(\c2ccccc2)c2ccncc2)n1`, -2.9%; under `CCCC(=O)Nc1ccc2c(c1)nc1n2CCSC1`, -7.4%. Under `O=C(CSc1cccc2cccnc12)N/N=C/c1cccnc1` stands -2.6%; under `C/C(=N\NS(=O)(=O)c1ccccc1)c1c(O)cc(C)oc1=O`, -1%.

Regarding `Cc1[nH]n(-c2cccc(Cl)c2)c(=O)c1/C=N/n1c(C)nc2ccccc2c1=O`, the protection from H2O2 cell death was 50.4% (active). The same measure for `Cc1ccccc1NC(=O)CSC1=NCCN1`: -2%. As to `CCOC(=O)Cn1c(O)c(N=NC(=O)CNC(=O)Cc2ccccc2)c2ccccc21`, the protection from H2O2 cell death was 6.8%.

`COc1ccc(CC(=O)NCC(=O)N/N=C/c2cc(Br)ccc2OC)cc1`: the protection from H2O2 cell death was 52.8% (active). Under `Oc1cc2c(cc1O)CN(C(=S)NCCc1ccc(Cl)cc1)CCC2` stands 74.4% (active); under `CCOc1ccc(OCC)c(NC(=O)CSc2nnc(Cn3cnc4ccccc43)n2C)c1`, -3.2%; under `CCOC(=O)c1[nH]cnc1C(=O)NC1CCCCC1`, 5.2%. The same measure for `COc1ccc(C(C)(O)c2nc(-c3ccc(C)c(C)c3)cs2)cc1` (stereo not drawn): -13.4%; for `Cc1cc2c3ccccc3[nH]c(=O)n2n1`: 2.8%; for `CCCCNc1ccc(C(=O)Nc2cccc(C)n2)cc1[N+](=O)[O-]`: -6%. The same measure for `O=C(COc1nsnc1N1CCOCC1)Nc1ccccc1Cl`: 1.1%; for `O=C1CCC/C=C/C[C@@H](CC(=O)N(CCO)Cc2ccccc2)C(=O)NC[C@H](c2ccccc2)O1`: 0.5%. For the compound `Cc1cc(C)c(S(=O)(=O)c2ccc(F)cc2C)c(=O)[nH]1`, the protection from H2O2 cell death was 11.1%. Under `CCCn1c(SCC(=O)c2ccc3c(c2)OCCO3)nnc1C(C)C` stands 2.3%; under `Cc1c(C(=O)Nc2cccc(S(=O)(=O)N3CCOCC3)c2)oc2ccccc12`, 4.3%; under `COc1cccc(-c2cc(NC(C)=O)c3ncc(-c4cccc(C(C)=O)c4)n3c2)c1`, 24.1%. As for `Cn1c2ccc(F)cc2c2nnc(NN)nc21`, the protection from H2O2 cell death was 56.4% (active). Under `COc1ccc(-c2nc3ccccc3n2CCC(C)C)cc1OC` stands 6.5%; under `COC(=O)c1c(C(=O)OC)c2n(c1C)CCS2`, -0.3%; under `O=C(CCN1CCCCC1)Nc1ccc(F)c(F)c1`, 0.6%. The same measure for `O=C(NCc1cccs1)C(=O)NCC1OCCCN1S(=O)(=O)c1ccc(F)cc1` (stereo not drawn): 6%; for `Cc1nc2c(-c3ccc(F)cc3)c(C)nn2c(C)c1CCC(=O)NCc1ccco1`: 2.6%. Turning to `CCCC(=O)NC(Nc1ccccc1OC)C(Cl)(Cl)Cl` (stereo not drawn), the protection from H2O2 cell death was 3%. The same measure for `Cc1ccc2sc(NNC(=O)c3ccc4c(c3)OCCO4)nc2c1C`: 81.8% (active). The same measure for `COc1cccc(Cn2cnc3c([N+](=O)[O-])c(C)c(C)cc32)c1`: 1.8%; for `CC1(C(=O)OCC(=O)Nc2ncc(Cl)cc2Cl)CC1(Cl)Cl` (stereo not drawn): -1.6%; for `CCOn1c(=O)c(=O)n(O)c2ccccc21`: 3.3%. The same measure for `O=C(c1ccc(O)cc1)c1ccc(C(=O)O)c(C(=O)O)c1`: 5.7%; for `C[C@H](O)[C@@H]1C(=O)N2CCc3c([nH]c4ccccc34)[C@@H]2C[C@@H]1N(C)C(=O)Nc1ccc(F)cc1`: -2.1%; for `Cc1c(Cl)c([N+](=O)[O-])nn1Cc1ccc(C(=O)N/N=C\c2cc(Cl)ccc2O)o1`: 67.5% (active).

As for `C[C@@H]1CC[C@]2(O[C@@H](CCO)C[C@H](O)[C@H]2O)O1`, the protection from H2O2 cell death was -5.8%. Under `COc1cc(-c2nnc(NC(=O)CS(=O)(=O)c3ccc(Cl)cc3)o2)cc(OC)c1OC` stands 6.5%. Under `CC(=O)NC(c1cccs1)c1cc(Br)c2cccnc2c1O` (stereo not drawn) stands 43.4%. Under `COc1cc(NS(=O)(=O)c2ccc3ccccc3c2)c2ncccc2c1` stands 61.8% (active); under `O=C(Nc1ccc(Cl)cc1)c1csc([C@H]2C[C@H](O)[C@@H](CO)O2)n1`, -8.3%; under `COc1ccc2[nH]c(=O)c(CNc3ccc(C)c(C)c3)cc2c1`, 57.7% (active).

For the compound `COC(=O)c1noc(C)c1-c1ccnn1C(=O)c1ccc(Cl)cc1`, the protection from H2O2 cell death is 3.5%. Under `CC1CCC2(CC1)NC(=O)N(CC(=O)c1cccn1C)C2=O` (stereo not drawn) stands 7.1%.

For `CC(=O)Nc1ccc(-c2csc(NC(=O)Nc3ccccc3)n2)cc1`, the protection from H2O2 cell death was 50.5% (active).

In the case of `COCCNC(=O)/C(C#N)=C/c1cccc(OCc2ccccc2)c1`, the protection from H2O2 cell death is 32.1%. Under `CCc1c(C)nc2ncnn2c1N1CCC(C(=O)NCc2ccc3c(c2)OCO3)CC1` stands -1.5%. Consider `NC(c1ccccc1)c1csc(NC(=O)Nc2cccc(C(F)(F)F)c2)n1` (stereo not drawn), for which the protection from H2O2 cell death was -10.6%.

With `NC(=O)c1cc(-c2cccnc2)nc2ccc(Br)cc12`, the protection from H2O2 cell death was 0.3%.

As for `O=C(N/N=C/c1cccc2cccnc12)[C@H]1C[C@@H]1c1ccccc1`, the protection from H2O2 cell death is 84.8% (active). Under `CCOc1ccc(-c2ccc(SCC(=O)N3CCOCC3)nn2)cc1` stands -13.9%. As to `O=C(COC(=O)Cn1[nH]c(=O)c2ccccc2c1=O)Nc1c(Cl)cccc1C(F)(F)F`, the protection from H2O2 cell death was 88.6% (active). Under `CCN(CC)c1ccc(S(=O)(=O)N2CCCCC2)cc1NC(=O)C1=COCCO1` stands -3.5%. The same measure for `O=C(O)Cn1c(Cc2ccccc2)nc2ccccc21`: 11.1%; for `COc1ccc(S(=O)(=O)/N=C2\C=C(NS(=O)(=O)c3ccccc3)C(=O)c3ccccc32)cc1`: -11.4%; for `CC1=C/C(=N\S(=O)(=O)c2ccccc2)C(C(C)C)=CC1=O`: 63.7% (active).

Regarding `COc1ccc(-c2cc(C(=O)N(C)CC(=O)Nc3ccccc3Cl)c3ccccc3n2)cc1OC`, the protection from H2O2 cell death is 49.1%. Under `O=c1[nH]cnc2c1c(-c1ccccc1)cn2-c1ccc(F)cc1` stands -5.8%.

Turning to `O=S(=O)(Nc1ccccn1)c1cccc(S(=O)(=O)c2ccc(Cl)cc2)c1`, the protection from H2O2 cell death was -4.1%. Under `O=c1cc(CN2CCN(S(=O)(=O)/C=C/c3ccccc3)CC2)c2ccc(O)cc2o1` stands 24.9%; under `CC(=O)c1cccc(-c2cnc3c(NC=O)cc(-c4cccc(C(=O)N(C)C)c4)cn23)c1`, 73.1% (active); under `COc1ccc(NC(=O)CN(C)C(=O)c2cc(C)oc2C)cc1`, -3.2%. The same measure for `O=C1OCCC1=COCCCCOC=C1CCOC1=O`: 3%.
